# Only some compounds are listed: those with a hit (about 7.9% of all), similar ones and a draw of the others.
# HCMV antiviral = blocks human cytomegalovirus replication; HFF cells, HCMV-luciferase reporter, 72 h; active compounds read low; activity change, negative = inhibition, % at 57.5 µM; 4.5% of 410,000 active; AID 1259415; in the data active = activity change below about -60%; inconclusive = no clear call, values can overlap the other calls; inactive = above about -39%
#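 Inhibition of viral replication was scored as loss of reporter luminescence in HFFs infected with HCMV-luciferase (MOI 1 PFU/cell) for 72 h; compounds tested at 2 doses, normalized to buffer and Salinomycin controls.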
# FMDV antiviral = antivirals against foot and mouth disease virus | FMDV antiviral cell-based qHTS | Potency, µM (doses to about 57.9 µM), inactives show top-dose activity change, negative = inhibition, actives largely listed as inhibitors | 1.2% of 410,000 active; calls by dose curve; tested in HEK293T cells; note: read-out not given here; potency is the fitted concentration of half-maximal effect; nearly all actives have a fitted effect of over 45% in size
# Lassa entry inh = blocks Lassa virus binding to or entry into cells | Potency, µM (highest dose often 37.9 µM), for inactives: at the top dose activity change, negative = inhibition, usual class: inhibitors | AID 540256 | 1.2% of 300,000 active | Lassa virus pseudotype entry inhibition, cell reporter; calls by dose curve; tested in HEK293 cells; note: potency is the fitted concentration of half-maximal effect; nearly all actives have a fitted effect of over 50% in size
# HCV inhibitor = blocks hepatitis C virus; Huh7.5.1 HCVcc-Cre infection, luciferase reporter, 44 h; Potency, µM (series often up to 41.8 µM), for inactives: top-dose activity change, negative = inhibition, most hits filed as inhibitors; 3.4% of 340,000 active; AID 651820; active = well fitted inhibition curve with a large enough effect; inconclusive = small, poorly fitted or top-dose-only effect, or another doubt; inactive = no such curve, though single readings can be large or run the other way; note: potency is the fitted concentration of half-maximal effect
#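 Compounds are dispensed onto cells plated 4 h earlier at 1,000 per well, with HCVcc-Cre virus (about 0.5 moi) added next. Following 44 h of culture, luminescent signal is measured for 15 sec after 15 min with substrate at room temperature.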
# Marburg entry inh = Marburg virus entry inhibition; AID 540276; 1.8% of 300,000 active; Potency, µM (top dose mostly 37.8 µM), inactives show top-dose activity change, negative = inhibition, usual class: inhibitors; Marburg virus pseudotyped entry inhibition, cell reporter; calls by dose curve; tested in HEK293 cells; note: potency is the fitted concentration of half-maximal effect
# * = called active by the depositor; ? = inconclusive; . = not tested or not shown; [ ] = dose if it differs, or a comment. % is set by controls: 0 for no effect and ±100 for the full control effect.
SMILES,HCMV antiviral,FMDV antiviral,Lassa entry inh,HCV inhibitor,Marburg entry inh
O=C(N/N=C/c1ccccc1)c1ccco1,55.5,60.3%,?,-1.5%,?
CC(C)=CCCC1(C)C=Cc2c(O)c3c(c(CC=C(C)C)c2O1)OC12C(=CC4CC1C(C)(C)OC2(C/C=C(/C)C(=O)O)C4=O)C3=O (configuration not stated),.,5.62µM*,.,.,.
Cc1cc2c(cc1C)-n1nnnc1C(N1CCN(c3ncccc3C#N)CC1)C(=O)N2 (configuration not stated),6.6,-2.0%,.,.,.
O=C(O)c1ccc2c(=O)n3c(nc2c1)/C(=C/c1ccccc1Br)CC3,16.8,-7.4%,-0.9%,20.1%,-6.5%[46.1 µM]
Clc1ccccc1/C=C/c1nc(-c2ccccn2)no1,?,3.98µM*,?,-27.1%,?
c1ccc2[nH]c3cc4ncnc4cc3nc2c1,-87.5*,6.4%,-11.2%,-21.3%,-25.0%
COc1ccc(N2CCN(C(=O)c3cc4c(-c5cccc(OC)c5)nn(C)c4s3)CC2)cc1,-24.1,-2.1%,?,6.31µM*,-1.9%[46.1 µM]
CN(C)CCCNc1c2ccccc2nc2ccccc12,-101.9*,-29.5%,?,7.94µM*,5.62µM*
CC(C)=CCCC1(C)C=Cc2c(O)c3c(c(CC=C(C)C)c2O1)OC12C(=CCCC1C(C)(C)O[C@@]2(C/C=C(\C)C(=O)O)C(=O)O)C3=O (some centres not stated),.,-1.5%,.,.,.
COC(=O)c1ccc(N2C(c3cc(OC)cc(OC)c3)=Cc3ccc(OC)cc3C2CC(=O)c2ccco2)cc1 (configuration not stated),24.1,4.4%,.,.,.
Clc1ccc(C2=NNC(=NCc3ccc4c(c3)OCO4)SC2)cc1,?,7.8%,?,-4.1%,12.6µM*
CCCCCCCCCn1c2c(c(=N)c3c1CCC3)CCCC2,.,10µM*,4.11µM*,3.16µM*,?
Cn1c(NC(=O)c2ccccc2C(F)(F)F)cc(=O)n(C)c1=O,-65.9*,-18.0%,.,9.9%,.
Cc1ccc(OCc2cccc(S(=O)(=O)N(C)C)c2)c([N+](=O)[O-])n1,31.9,-2.6%,-0.3%,-1.2%,9.1%[46.1 µM]
COC1=C(C)C(=O)C2=C(C1=O)C(CO)N1C(C#N)C3CC4C(C1C2N1CCOC41)N3C (configuration not stated),-99.2*,?,?,.,?
C/C(=N\OC(=O)NC(C)C)c1sc(-c2ccc(Cl)cc2)nc1C,48.9,-21.5%,?,?,?
CC(=O)c1ccc(N2CCN(C(=O)c3cc4c(-c5ccccc5F)nn(C)c4s3)CC2)cc1,-12.7,?,.,14.1µM*,.
COc1ccc(NC(=O)c2c(C)oc3ccc(O)c(CN4CCN(Cc5ccccc5)CC4)c23)cc1,?,-21.8%,?,.,?
COc1ccc(NC(=S)Nc2ccc(S(=O)(=O)N3CCCCC3)cc2)cc1,-14.9,38.1%,.,.,.
CC(C)=CCCC1(C)C=Cc2c(O)c3c(c(CC=C(C)C)c2O1)OC12C(=CC4CC1C(C)(C)OC2(C/C=C(/C)C(=O)O)C4O)C3=O (configuration not stated),.,10µM*,.,.,.
CC(=O)Nc1ccc2c(COC(=O)[C@@H](NS(=O)(=O)c3ccc(C)cc3)C(C)C)cc(=O)oc2c1,-22.4,13.0%,?,?,?
Cc1cc(C2=NNC(=NC3CC3)SC2)c(C)n1-c1ccccc1,-77.0*,0.1µM*,.,?,.
COc1ccc(C(O)(CCC(C)C)C(CN2CCOCC2)c2ccc(Cl)cc2)cc1 (configuration not stated),?,-28.3%,?,?,?
COc1ccc(OC)c(CCNC(=O)CN2C(=O)COc3ccc(S(=O)(=O)N4CCC(C)CC4)cc32)c1,-25.7,-1.7%,-13.2%[46.1 µM],.,-9.6%[46.1 µM]
CC(NC(=O)CSc1ncccn1)c1ccc(Cl)cc1Cl (configuration not stated),12.9,-1.8%,9.3%[46.1 µM],-9.3%,-1.7%[46.1 µM]
SMILES,HCMV antiviral,FMDV antiviral,Lassa entry inh,HCV inhibitor,Marburg entry inh
COc1ccc(-n2c(C)cc(C3=NNC(=NC4CC4)SC3)c2C)cc1,-71.3*,-37.3%,?,?,?
c1ccc(-c2cnc(-c3ccccc3)nn2)cc1,93.6,1.4%,.,10.8%,.
Cc1ccc(Nc2nc(-c3ccccc3)nc3ccccc23)cc1,?,0.0%,25.7%[46.1 µM],.,.
CCOC(=O)N1CCC(n2c(=S)[nH]c3cc(OCC)c(OCC)cc3c2=O)CC1,-76.7*,-9.3%,-12.0%,-28.9%,?
c1ccc(CCNc2nc(-c3ccncc3)nc3ccccc23)cc1,-71.1*,?,?,12.6µM*,?
COc1ccccc1CCN1COc2c(cc3c(C)c(C)c(=O)oc3c2C)C1,4.4,-7.3%,6.4%[46.1 µM],.,?
CCCn1nnnc1NCc1ccc(SC)cc1,1.0,0.0%,.,9.9%,.
S=C(Nc1ccc(Cl)c(Cl)c1)NC1CCN(Cc2ccccc2)CC1,-78.3*,14.1µM*,?,14.1µM*,?
C[n+]1ccc(/C=C/c2ccccc2O)c2ccccc21,-97.0*,-14.3%,-2.5%,-18.2%,2.7%[46.1 µM]
C=CCn1cnc2c(c1=O)c1nc3ccccc3nc1n2-c1ccc(C)cc1,-21.8,.,.,23.6%,.
Cc1cc([N+](=O)[O-])ccc1NC(=O)c1ccco1,-29.7,-8.0%,-5.7%,-16.3%,18.6%[46.1 µM]
CC(=O)c1cc(C(=O)N2CCCC(CCC(=O)N(C)CCc3ccccn3)C2)cs1 (configuration not stated),-66.5*,-24.2%,4.8%[46.1 µM],6.2%,3.7%[46.1 µM]
COc1ccc(SCC2CN(C)CCC2c2ccc(F)cc2)cc1 (configuration not stated),-10.0,14.3%,.,11.2µM*,.
C[C@H](CO)N1C[C@H](C)[C@@H](CN(C)C(=O)Nc2ccccc2)Oc2ccc(NC(=O)Cc3ccccc3)cc2C1=O,-39.8,29.8%,.,-4.3%,.
CN(C)c1ccc(C=Cc2ccnc3c(O)cccc23)cc1,-98.6*,0.0%,.,.,.
S=C(Nc1ccc(CN2CCCCC2)cc1)Nc1cccc(Cl)c1Cl,-26.8,-3.2%,?,?,11.2µM*
OC(CN1CCN(Cc2ccccc2)CC1)Cn1c2ccccc2c2ccccc21 (configuration not stated),-27.7,-19.0%,-25.2%,11.2µM*,?
C=CCNC(=O)CC(=O)N/N=C/c1ccc(C(=O)OC)cc1,-66.6*,-22.8%,6.7%,4.8%,0.0%[46.1 µM]
CC(=O)c1ccc(-n2nnnc2SCC(=O)NC2CCCCC2)cc1,-30.1,7.3%,-2.4%[46.1 µM],-13.9%,22.2%[46.1 µM]
CC1(c2nnnn2Cc2ccccc2)CCC(=O)N1Cc1cccnc1 (configuration not stated),-14.5,-22.4%,.,.,.

# From PubChem BioAssay
